# In the supplement of paper PMC8728848:
# About 410 targets per protein were measured; listed, in parts, are those with the strongest signals and a random draw of the rest.
# Experiments:
# Assay in all cases: glycan array binding signal (z-score within array); higher = stronger binding
# Details in all cases: glycan notation: IUPAC condensed, linker removed
# [1] = target: Fuc(a1-2)Gal(b1-3)GlcNAc(b1-2)Man(a1-3)[Fuc(a1-2)Gal(b1-3)GlcNAc(b1-2)Man(a1-6)]Man(b1-4)GlcNAc(b1-4)[Fuc(a1-6)]GlcNAc
# In short: (§1)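 Glycan array data were curated from 3228 arrays in the Consortium for Functional Glycomics database and kept only where the protein sequence was available. Glycan names were converted to IUPAC-condensed notation, and columns mapping to the same glycan were averaged. The binding signal is a within-array Z-score, averaged across arrays of the same protein sequence at different concentrations or buffers and across linkers. Negative Z-scores can be read as non-binding.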
# [2] = target: Fuc(a1-2)Gal(b1-3)GlcNAc(b1-3)GalNAc
# In short: as §1
# [3] = target: Fuc(a1-2)Gal(b1-3)[Fuc(a1-4)]GlcNAc(b1-2)Man(a1-3)[Fuc(a1-2)Gal(b1-3)[Fuc(a1-4)]GlcNAc(b1-2)Man(a1-6)]Man(b1-4)GlcNAc(b1-4)GlcNAc
# In short: as §1
# [4] = target: Fuc(a1-2)Gal(b1-4)GlcNAc(b1-2)Man
# In short: as §1
# [5] = target: Fuc(a1-2)Gal(b1-4)GlcNAc(b1-2)Man(a1-3)[Fuc(a1-2)Gal(b1-4)GlcNAc(b1-2)Man(a1-6)]Man(b1-4)GlcNAc(b1-4)GlcNAc
# In short: as §1
# [6] = target: Fuc(a1-2)Gal(b1-4)GlcNAc(b1-3)[Fuc(a1-2)Gal(b1-4)GlcNAc(b1-6)]GalNAc
# In short: as §1
# [7] = target: Fuc(a1-2)Gal(b1-4)[Fuc(a1-3)]GlcNAc(b1-3)Gal(b1-4)[Fuc(a1-3)]GlcNAc
# In short: as §1
# [8] = target: Fuc(a1-2)Gal6S(b1-4)Glc
# In short: as §1
# [9] = target: Fuc(a1-2)[Gal(a1-3)]Gal(b1-3)GlcNAc(b1-2)Man(a1-3)[Fuc(a1-2)[Gal(a1-3)]Gal(b1-3)GlcNAc(b1-2)Man(a1-6)]Man(b1-4)GlcNAc(b1-4)GlcNAc
# In short: as §1
# [10] = target: Fuc(a1-2)[Gal(a1-3)]Gal(b1-3)GlcNAc(b1-2)Man(a1-3)[Fuc(a1-2)[Gal(a1-3)]Gal(b1-3)GlcNAc(b1-2)Man(a1-6)]Man(b1-4)GlcNAc(b1-4)[Fuc(a1-6)]GlcNAc
# In short: as §1
# [11] = target: Fuc(a1-2)[Gal(a1-3)]Gal(b1-4)GlcNAc(b1-2)Man(a1-3)[Fuc(a1-2)[Gal(a1-3)]Gal(b1-4)GlcNAc(b1-2)Man(a1-6)]Man(b1-4)GlcNAc(b1-4)GlcNAc
# In short: as §1
# [12] = target: Fuc(a1-2)[GalNAc(a1-3)]Gal
# In short: as §1
# [13] = target: Fuc(a1-2)[GalNAc(a1-3)]Gal(b1-3)GlcNAc(b1-2)Man(a1-3)[Fuc(a1-2)[GalNAc(a1-3)]Gal(b1-3)GlcNAc(b1-2)Man(a1-6)]Man(b1-4)GlcNAc(b1-4)GlcNAc
# In short: as §1
# [14] = target: Fuc(a1-3)[Gal(b1-4)]GlcNAc(b1-6)[Neu5Ac(a2-3)Gal(b1-3)]GalNAc
# In short: as §1
# [15] = target: Fuc(a1-3)[GalNAc3S(b1-4)]GlcNAc
# In short: as §1
# [16] = target: Gal(a1-3)Gal(b1-3)GlcNAc(b1-2)Man(a1-3)[Gal(a1-3)Gal(b1-3)GlcNAc(b1-2)Man(a1-6)]Man(b1-4)GlcNAc(b1-4)GlcNAc
# In short: as §1
# [17] = target: Gal(a1-3)Gal(b1-3)GlcNAc(b1-3)GalNAc
# In short: as §1
# [18] = target: Gal(a1-3)Gal(b1-4)[Fuc(a1-3)]GlcNAc(b1-2)Man(a1-3)[Gal(a1-3)Gal(b1-4)[Fuc(a1-3)]GlcNAc(b1-2)Man(a1-6)]Man(b1-4)GlcNAc(b1-4)GlcNAc
# In short: as §1
# [19] = target: Gal(b1-3)GlcNAc(b1-3)Gal(b1-4)GlcNAc(b1-6)[Gal(b1-3)GlcNAc(b1-3)]Gal(b1-4)Glc
# In short: as §1
# [20] = target: Gal(b1-3)[Neu5Ac(a2-6)]GlcNAc(b1-6)Gal(b1-4)Glc
# In short: as §1
# [21] = target: Gal3S(b1-3)GlcNAc
# In short: as §1
# [22] = target: Gal3S(b1-4)Glc
# In short: as §1
# [23] = target: Gal4S(b1-4)GlcNAc
# In short: as §1
# [24] = target: Gal6S(b1-4)Glc6S
# In short: as §1
# [25] = target: GalNAc(a1-3)Fuc(a1-2)Gal(b1-4)GlcNAc(b1-3)[GalNAc(a1-3)Fuc(a1-2)Gal(b1-4)GlcNAc(b1-6)]GalNAc
# In short: as §1
# [26] = target: GalNAc(b1-3)Gal
# In short: as §1
# [27] = target: Glc(a1-6)Glc(a1-6)Glc(a1-6)Glc
# In short: as §1
# [28] = target: GlcA(b1-3)Gal
# In short: as §1
# [29] = target: GlcNAc(a1-4)Gal(b1-4)GlcNAc(b1-3)Gal(b1-4)[Fuc(a1-3)]GlcNAc(b1-3)Gal(b1-4)[Fuc(a1-3)]GlcNAc
# In short: as §1
# [30] = target: GlcNAc(b1-3)Gal(b1-3)GalNAc
# In short: as §1
# [31] = target: GlcNAc(b1-4)Gal(b1-4)GlcNAc
# In short: as §1
# [32] = target: Neu5Ac(a2-3)Gal(b1-3)GlcNAc(b1-2)Man(a1-3)[GlcNAc(b1-4)][Neu5Ac(a2-3)Gal(b1-3)GlcNAc(b1-2)Man(a1-6)]Man(b1-4)GlcNAc(b1-4)GlcNAc
# In short: as §1
# [33] = target: Neu5Ac(a2-3)Gal(b1-3)GlcNAc(b1-3)GalNAc
# In short: as §1
# [34] = target: Neu5Ac(a2-3)Gal(b1-3)GlcNAc(b1-6)GalNAc
# In short: as §1
# [35] = target: Neu5Ac(a2-3)Gal(b1-3)[Neu5Ac(a2-6)]GalNAc
# In short: as §1
# [36] = target: Neu5Ac(a2-3)Gal(b1-4)GlcNAc
# In short: as §1
# [37] = target: Neu5Ac(a2-3)Gal(b1-4)GlcNAc(b1-3)Gal(b1-3)GlcNAc
# In short: as §1
# [38] = target: Neu5Ac(a2-3)Gal(b1-4)GlcNAc(b1-3)Gal(b1-4)[Fuc(a1-3)]GlcNAc
# In short: as §1
# [39] = target: Neu5Ac(a2-3)Gal(b1-4)[Fuc(a1-3)]GlcNAc(b1-3)GalNAc
# In short: as §1
# [40] = target: Neu5Ac(a2-6)Gal(b1-4)GlcNAc(b1-2)Man(a1-3)Man(b1-4)GlcNAc(b1-4)GlcNAc
# In short: as §1
# [41] = target: Neu5Ac(a2-6)Gal(b1-4)GlcNAc(b1-2)Man(a1-3)[Man(a1-6)]Man(b1-4)GlcNAc(b1-4)GlcNAc
# In short: as §1
# [42] = target: Neu5Ac(a2-6)Gal(b1-4)GlcNAc(b1-2)Man(a1-6)Man(b1-4)GlcNAc(b1-4)GlcNAc
# In short: as §1
# [43] = target: Neu5Ac(a2-6)Gal(b1-4)GlcNAc(b1-3)Gal(b1-4)GlcNAc(b1-3)Gal(b1-4)GlcNAc
# In short: as §1
# [44] = target: Neu5Ac(a2-8)Neu5Ac(a2-3)[GalNAc(b1-4)]Gal(b1-4)Glc
# In short: as §1
# [45] = target: Neu5Ac(a2-8)Neu5Ac(a2-8)Neu5Ac(a2-3)Gal(b1-4)Glc
# In short: as §1
binder,measurement,setting,value
Intelectin-1a (Mus musculus) (protein) AEWSHPQFEKAEENLDTNRWGNSFFSSLPRSCKEIKQEHTKAQDGLYFLRTKNGVIYQTFCDMTTAGGGWTLVASVHENNMRGKCTVGDRWSSQQGNRADYPEGDGNWANYNTFGSAEAATSDDYKNPGYFDIQAENLGIWHVPNKSPLHNWRKSSLLRYRTFTGFLQHLGHNLFGLYKKYPVKYGEGKCWTDNGPALPVVYDFGDARKTASYYSPSGQREFTAGYVQFRVFNNERAASALCAGVRVTGCNTEHHCIGGGGFFPEGNPVQCGDFASFDWDGYGTHNGYSSSRKITEAAVLLFYR,glycan array binding signal (z-score),[1],-0.492
same,glycan array binding signal (z-score),[2],2.92
same,glycan array binding signal (z-score),[3],2.9
same,glycan array binding signal (z-score),[4],1.06
same,glycan array binding signal (z-score),[5],-0.329
same,glycan array binding signal (z-score),[6],-0.517
same,glycan array binding signal (z-score),[7],-1.05
same,glycan array binding signal (z-score),[8],1.88
same,glycan array binding signal (z-score),[9],0.954
same,glycan array binding signal (z-score),[10],3.73
same,glycan array binding signal (z-score),[11],-0.423
same,glycan array binding signal (z-score),[12],0.968
same,glycan array binding signal (z-score),[13],0.792
same,glycan array binding signal (z-score),[14],-0.328
same,glycan array binding signal (z-score),[15],0.115
same,glycan array binding signal (z-score),[16],2.64
same,glycan array binding signal (z-score),[17],-0.09
same,glycan array binding signal (z-score),[18],2.76
same,glycan array binding signal (z-score),[19],2.74
same,glycan array binding signal (z-score),[20],0.312
same,glycan array binding signal (z-score),[21],-0.392
same,glycan array binding signal (z-score),[22],-0.304
same,glycan array binding signal (z-score),[23],-0.354
same,glycan array binding signal (z-score),[24],-0.38
same,glycan array binding signal (z-score),[25],1.24
same,glycan array binding signal (z-score),[26],-0.938
same,glycan array binding signal (z-score),[27],-0.709
same,glycan array binding signal (z-score),[28],0.662
same,glycan array binding signal (z-score),[29],5.84
same,glycan array binding signal (z-score),[30],-0.724
same,glycan array binding signal (z-score),[31],-0.454
same,glycan array binding signal (z-score),[32],-0.723
same,glycan array binding signal (z-score),[33],-0.237
same,glycan array binding signal (z-score),[34],0.808
same,glycan array binding signal (z-score),[35],-0.222
same,glycan array binding signal (z-score),[36],-1.12
same,glycan array binding signal (z-score),[37],-0.402
same,glycan array binding signal (z-score),[38],-0.8
same,glycan array binding signal (z-score),[39],6.37
same,glycan array binding signal (z-score),[40],0.578
same,glycan array binding signal (z-score),[41],3.98
same,glycan array binding signal (z-score),[42],-0.293
same,glycan array binding signal (z-score),[43],0.765
same,glycan array binding signal (z-score),[44],-0.791
same,glycan array binding signal (z-score),[45],-0.483
